Assay results: PubChem BioAssay (EPA / NIEHS)
Results filed as inconclusive are left out. Calls of active or inactive are those of the source. The calls were made as follows, unless noted: active = hit-call score of the fitted dose curve at least 0.9, where 1 is the maximum; inactive = score below 0.9.

Experiments:
[1] = CEETOX_H295R_11DCORT: CeeTox H295R High-throughput Steroidogenesis Assay for 11-Deoxycortisol (11DCORT) (AID 2283432); details: actives raise or lower the signal;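 as to AC50: 11-deoxycortisol secreted into the medium measured by LC-MS/MS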
Summary of the method: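 Steroidogenesis in human H295R cells: 48 h chemical exposure after forskolin priming, 11-deoxycortisol measured by LC-MS/MS.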

[2] = CEETOX_H295R_OHPREG: CeeTox H295R High-throughput Steroidogenesis Assay for OH-Pregnenolone (OHPREG) (AID 2283434); details: actives raise or lower the signal
Summary of the method: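 Readout: HPLC-MS/MS of 17alpha-hydroxypregnenolone in medium after 48 h chemical exposure of H295R cells pretreated with forskolin. Values fitted bidirectionally relative to DMSO; chemicals reducing viability to 20–70% were retested after 10-fold dilution.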

[3] = CEETOX_H295R_OHPROG: CeeTox H295R High-throughput Steroidogenesis Assay for OH-Progesterone (OHPROG) (AID 2283435); details: actives raise or lower the signal;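 as to AC50: 17alpha-hydroxyprogesterone secreted into medium measured by HPLC-MS/MS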
Summary of the method: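 HPLC-MS/MS quantification of 17alpha-hydroxyprogesterone secreted by H295R cells after 48 h chemical exposure, following 48 h 10 uM forskolin prestimulation. Gain or loss of signal fitted relative to DMSO. Viability checked by MTT in the same wells.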

[4] = CEETOX_H295R_CORTISOL: CeeTox H295R High-throughput Steroidogenesis Assay for Cortisol (AID 2283438); details: actives raise or lower the signal;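 also: cortisol secreted into medium quantified by LC-MS/MS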
Summary of the method: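 Read-out: cortisol in culture medium by reverse-phase C18 HPLC with ESI-positive tandem MS, after MTBE liquid-liquid extraction. Cells: human adrenal H295R, forskolin-primed (10 uM, 48 h) before 48 h chemical exposure in 0.1% DMSO.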

[5] = CEETOX_H295R_DOC: CeeTox H295R High-throughput Steroidogenesis Assay for DOC (AID 2283439); details: actives raise or lower the signal
Summary of the method: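 Human adrenocortical H295R cells, passages up to 10, received 10 uM forskolin for 48 h before chemical addition. After another 48 h exposure in 0.1% DMSO, secreted DOC was measured by LC-MS/MS, with gain or loss fitted against DMSO controls.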

[6] = CEETOX_H295R_ESTRADIOL: CeeTox H295R High-throughput Steroidogenesis Assay for Estradiol (AID 2283440); details: actives raise or lower the signal;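 also: estradiol secreted into medium quantified by LC-MS/MS after dansyl derivatisation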
Summary of the method: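 Readout is estradiol in conditioned medium, quantified by reverse-phase HPLC-MS/MS against a 7-point standard curve. Cells: H295R, forskolin-stimulated, then dosed 48 h in 0.1% DMSO; activity fitted in both directions relative to DMSO.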

[7] = CEETOX_H295R_ESTRONE: CeeTox H295R High-throughput Steroidogenesis Assay for Estrone (AID 2283441); details: actives raise or lower the signal;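 also: estrone secreted into medium measured by LC-MS/MS after dansyl derivatization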;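 as to AC50: human adrenal H295R cells prestimulated with forskolin for two days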
Summary of the method: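 Forskolin-stimulated H295R cells are treated 48 h with chemical, and estrone in the medium is measured by LC-MS/MS. Activity is fitted in both directions relative to DMSO controls, with chemicals diluted until MTT viability reaches at least 70%.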

[8] = CEETOX_H295R_ANDR: CeeTox H295R High-throughput Steroidogenesis Assay for Androstenedione (ANDR) (AID 2283436); details: actives raise or lower the signal;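 also: human H295R adrenal cells exposed for 48 h with androstenedione measured in medium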
Summary of the method: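 Steroidogenesis in H295R adrenal cells after 48 h dosing; androstenedione quantified by LC-MS/MS, with DMSO as negative control and baseline for bidirectional curve fitting.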

[9] = target: Peroxisome proliferator-activated receptor gamma (Homo sapiens) (UniProt P37231); test: OT_PPARg_PPARgSRC1_0480: Odyssey Thera (OT) 8-hour Protein-Complementation Assay for Peroxisome Proliferator-activated Receptor Gamma / SRC-1 Co-activator (AID 2283387; active = hit-call score of the fitted dose curve at least 0.9, where 1 is the maximum;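 also: nuclear to cytoplasmic split Venus YFP fluorescence ratio reporting PPARg SRC-1 interaction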)
Summary of the method: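 Split-YFP (IFP1/IFP2) PPARg/SRC-1 reporter, HEK293T, 37 °C, 5% CO2; 8 h compound; formaldehyde fix + Draq5; high-content imaging, N/C ratio, ≥350 cells/image, positive direction vs DMSO.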

[10] = target: Peroxisome proliferator-activated receptor gamma (Homo sapiens) (UniProt P37231); test: OT_PPARg_PPARgSRC1_1440: Odyssey Thera (OT) 24-hour Protein-Complementation Assay for Peroxisome Proliferator-activated Receptor Gamma/ SRC-1 Co-activator (AID 2283388; active = hit-call score of the fitted dose curve at least 0.9, where 1 is the maximum;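 also: nuclear to cytoplasmic ratio of reconstituted Venus YFP fluorescence in fixed imaged cells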)
Summary of the method: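 Cells carrying the PPARg/SRC-1 fragment-complementation reporter receive compound for 24 hours, are fixed and counterstained with Draq5, then imaged. Increased nuclear relative to cytoplasmic YFP fluorescence above DMSO baseline indicates binding activity.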

[11] = read-out: Tumor necrosis factor receptor superfamily member 6 (Homo sapiens) (UniProt P25445); test: LTEA_HepaRG_FAS: Life Technologies and Expression Analysis (LTEA) Assay for Fas cell surface death receptor (FAS) using HepaRG (AID 2283447); details: mRNA level, 48 h; actives raise or lower the signal
Summary of the method: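 Differentiated human HepaRG cells, pre-cultured 48 h, were exposed in duplicate for 48 h to 8-point half-log concentrations (top 100 uM, 0.5% DMSO) in serum-free induction medium; FAS mRNA measured by qRT-PCR, normalized to ACTB/GAPDH/POLR2A, bidirectional fit versus DMSO.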

[12] = read-out: Fatty acid synthase (Homo sapiens) (UniProt P49327); test: LTEA_HepaRG_FASN: Life Technologies and Expression Analysis (LTEA) Assay for Fatty Acid Synthase (FASN) using HepaRG (AID 2283448); details: mRNA level, 48 h; actives raise or lower the signal
Summary of the method: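 HepaRG, 48 h exposure, 8-pt half-log series top 100 uM, 0.5% DMSO vehicle, duplicates. Readout: FASN transcript by Fluidigm qRT-PCR; housekeeping-normalized; bidirectional curve fit vs DMSO baseline.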

[13] = read-out: Cyclin D2 (CCND2), CCND2 (gene 894); test: LTEA_HepaRG_CCND2: Life Technologies and Expression Analysis (LTEA) Assay for Cyclin D2 (CCND2) using HepaRG (AID 2283449); details: mRNA level, 48 h; actives raise or lower the signal;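 also: CCND2 transcript measured by TaqMan qRT-PCR and normalised to three housekeeping genes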
Summary of the method: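 In this HepaRG study, an eight-point concentration series (max 100 uM, 0.5% DMSO) is applied for 48 h. CCND2 mRNA change is derived by qRT-PCR normalised to ACTB, GAPDH and POLR2A.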

[14] = read-out: Cyclin Dependent Kinase Inhibitor 1A (CDKN1A), CDKN1A (gene 1026); test: LTEA_HepaRG_CDKN1A: Life Technologies and Expression Analysis (LTEA) Assay for Cyclin Dependent Kinase Inhibitor 1A (CDKN1A) using HepaRG (AID 2283450); details: mRNA level, 48 h; actives raise or lower the signal
Summary of the method: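 Gain or loss of CDKN1A transcript is scored by bidirectional fitting against 0.5% DMSO vehicle. Human HepaRG cultures receive chemicals for 48 h across an 8-point series peaking at 100 uM; expression comes from qRT-PCR.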

[15] = read-out: Cyclin D1 (CCND1), CCND1 (gene 595); test: LTEA_HepaRG_CCND1: Life Technologies and Expression Analysis (LTEA) Assay for Cyclin D1 (CCND1) using HepaRG (AID 2283451); details: mRNA level, 48 h; actives raise or lower the signal
Summary of the method: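 Expression change is measured by qRT-PCR in HepaRG cells after 48 h treatment across eight concentrations topping at 100 uM, with duplicate wells and DMSO (0.5%) serving as baseline for bidirectional fitting.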

[16] = read-out: catalase (CAT), CAT (gene 847); test: LTEA_HepaRG_CAT: Life Technologies and Expression Analysis (LTEA) Assay for catalase (CAT) using HepaRG (AID 2283452); details: mRNA level, 48 h; actives raise or lower the signal
Summary of the method: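 Differentiated HepaRG cells in serum-free induction medium were dosed 48 h in duplicate, eight half-log concentrations from 100 uM in 0.5% DMSO. Transcript measured by TaqMan qRT-PCR, normalised to ACTB/GAPDH/POLR2A, fitted bidirectionally against DMSO.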

[17] = read-out: flavin-containing dimethylaniline monooxygenases 3 (FMO3), FMO3 (gene 2328); test: LTEA_HepaRG_FMO3: Life Technologies and Expression Analysis (LTEA) Assay for flavin-containing dimethylaniline monooxygenases 3 (FMO3) using HepaRG (AID 2283453); details: mRNA level, 48 h; actives raise or lower the signal
Summary of the method: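 Eight-point concentration-response in serum-free HepaRG cultures (top 100 uM, 0.5% DMSO, 48 h). Read-out: FMO3 mRNA level normalized to three endogenous control genes, fitted bidirectionally versus vehicle.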

[18] = read-out: Cytochrome P450 (CYP1A1), CYP1A1 (gene 1543); test: LTEA_HepaRG_CYP1A1: Life Technologies and Expression Analysis (LTEA) Assay for Cytochrome P450 (CYP1A1) using HepaRG (AID 2283454); details: mRNA level, 48 h; actives raise or lower the signal
Summary of the method: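 Using HepaRG cultures with 0.5% DMSO as vehicle, eight-concentration exposures (max 100 uM) lasted 48 h. Transcript levels were measured by TaqMan qRT-PCR and normalized to ACTB, GAPDH and POLR2A.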

[19] = read-out: CFLAR gene, CFLAR (gene 8837); test: LTEA_HepaRG_CFLAR: Life Technologies and Expression Analysis (LTEA) Assay for CFLAR gene using HepaRG (AID 2283455); details: mRNA level, 48 h; actives raise or lower the signal
Summary of the method: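 Gain- or loss-of-signal changes in CFLAR transcript were fitted bidirectionally relative to 0.5% DMSO. Cells (HepaRG, duplicate wells) were dosed for 48 h across eight half-log concentrations topping at 100 uM; quantitation by TaqMan qRT-PCR.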

[20] = read-out: Forkhead box O1 (FOXO1), FOXO1 (gene 2308); test: LTEA_HepaRG_FOXO1: Life Technologies and Expression Analysis (LTEA) Assay for Forkhead box O1 (FOXO1) using HepaRG (AID 2283456); details: mRNA level, 48 h; actives raise or lower the signal
Summary of the method: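 Using one lot of HepaRG hepatic cells kept in 0.5% DMSO, the team applied test chemicals in duplicate, half-log dilutions from 100 uM, for 48 h. Expression, normalised to ACTB/GAPDH/POLR2A, was compared with vehicle in either direction.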

Measured: AC50

Sequence of Fatty acid synthase (Homo sapiens) (P49327 whole entry, looked up): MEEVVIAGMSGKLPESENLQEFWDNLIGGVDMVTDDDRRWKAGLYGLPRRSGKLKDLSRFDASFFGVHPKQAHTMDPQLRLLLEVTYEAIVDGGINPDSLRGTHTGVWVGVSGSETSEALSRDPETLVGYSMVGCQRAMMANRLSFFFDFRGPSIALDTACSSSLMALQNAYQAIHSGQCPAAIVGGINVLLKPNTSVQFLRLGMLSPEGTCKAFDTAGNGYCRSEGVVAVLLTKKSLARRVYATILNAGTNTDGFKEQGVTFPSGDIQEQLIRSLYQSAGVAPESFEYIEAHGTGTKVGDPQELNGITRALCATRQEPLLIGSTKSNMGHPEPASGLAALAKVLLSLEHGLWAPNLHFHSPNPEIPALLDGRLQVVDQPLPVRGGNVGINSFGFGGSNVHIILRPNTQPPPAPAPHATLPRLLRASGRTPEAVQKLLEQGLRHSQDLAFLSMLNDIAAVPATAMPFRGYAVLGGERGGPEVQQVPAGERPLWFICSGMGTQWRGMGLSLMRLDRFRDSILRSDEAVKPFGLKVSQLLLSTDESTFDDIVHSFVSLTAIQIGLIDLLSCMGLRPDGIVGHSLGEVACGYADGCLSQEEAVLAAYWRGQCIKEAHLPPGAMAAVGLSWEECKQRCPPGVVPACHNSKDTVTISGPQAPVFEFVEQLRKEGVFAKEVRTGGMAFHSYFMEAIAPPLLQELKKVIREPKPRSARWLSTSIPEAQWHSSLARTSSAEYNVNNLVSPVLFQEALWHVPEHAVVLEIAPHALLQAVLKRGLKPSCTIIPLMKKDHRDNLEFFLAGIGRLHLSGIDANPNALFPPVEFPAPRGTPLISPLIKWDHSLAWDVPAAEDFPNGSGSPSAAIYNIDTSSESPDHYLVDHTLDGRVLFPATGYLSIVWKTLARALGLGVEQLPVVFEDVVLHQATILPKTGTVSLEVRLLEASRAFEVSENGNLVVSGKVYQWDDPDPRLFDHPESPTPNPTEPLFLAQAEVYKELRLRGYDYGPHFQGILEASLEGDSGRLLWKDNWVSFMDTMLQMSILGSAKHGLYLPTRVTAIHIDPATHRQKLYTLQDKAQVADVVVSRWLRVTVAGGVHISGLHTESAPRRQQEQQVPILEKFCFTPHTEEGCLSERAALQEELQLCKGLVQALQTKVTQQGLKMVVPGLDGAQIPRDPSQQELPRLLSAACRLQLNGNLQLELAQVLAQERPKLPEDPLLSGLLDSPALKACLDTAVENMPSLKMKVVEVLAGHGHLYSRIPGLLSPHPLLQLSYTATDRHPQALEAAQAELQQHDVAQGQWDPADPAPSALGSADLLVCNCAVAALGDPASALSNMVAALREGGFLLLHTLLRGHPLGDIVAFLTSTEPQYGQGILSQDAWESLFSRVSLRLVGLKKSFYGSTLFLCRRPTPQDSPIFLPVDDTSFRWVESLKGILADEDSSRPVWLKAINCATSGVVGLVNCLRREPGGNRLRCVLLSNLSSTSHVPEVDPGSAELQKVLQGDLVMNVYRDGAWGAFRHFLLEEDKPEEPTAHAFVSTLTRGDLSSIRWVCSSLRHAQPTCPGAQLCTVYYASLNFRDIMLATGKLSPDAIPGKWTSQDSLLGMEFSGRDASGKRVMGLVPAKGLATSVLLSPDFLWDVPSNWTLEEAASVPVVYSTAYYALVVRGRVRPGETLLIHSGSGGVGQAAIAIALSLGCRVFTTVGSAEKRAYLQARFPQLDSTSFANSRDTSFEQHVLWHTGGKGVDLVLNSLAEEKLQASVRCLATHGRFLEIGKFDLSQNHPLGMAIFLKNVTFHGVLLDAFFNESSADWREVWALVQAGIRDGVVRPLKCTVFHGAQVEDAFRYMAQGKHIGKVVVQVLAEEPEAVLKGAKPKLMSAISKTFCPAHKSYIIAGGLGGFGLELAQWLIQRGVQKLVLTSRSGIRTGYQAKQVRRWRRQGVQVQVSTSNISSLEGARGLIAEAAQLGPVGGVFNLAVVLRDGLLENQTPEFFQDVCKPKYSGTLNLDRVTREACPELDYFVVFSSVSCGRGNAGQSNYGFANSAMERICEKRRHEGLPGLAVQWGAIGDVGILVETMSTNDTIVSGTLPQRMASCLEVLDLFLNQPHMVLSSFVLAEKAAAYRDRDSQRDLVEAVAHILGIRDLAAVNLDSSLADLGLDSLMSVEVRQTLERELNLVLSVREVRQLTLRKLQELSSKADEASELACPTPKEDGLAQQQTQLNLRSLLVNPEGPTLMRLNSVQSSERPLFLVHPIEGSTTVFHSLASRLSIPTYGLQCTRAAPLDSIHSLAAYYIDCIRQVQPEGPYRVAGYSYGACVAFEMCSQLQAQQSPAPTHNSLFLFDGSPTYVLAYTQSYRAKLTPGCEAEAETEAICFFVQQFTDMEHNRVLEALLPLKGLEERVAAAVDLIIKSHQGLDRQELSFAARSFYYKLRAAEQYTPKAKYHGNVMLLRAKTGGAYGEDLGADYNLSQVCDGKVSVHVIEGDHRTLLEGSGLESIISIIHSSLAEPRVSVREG
Sequence of Peroxisome proliferator-activated receptor gamma (Homo sapiens) (P37231 whole entry, looked up, the tested form may be a part): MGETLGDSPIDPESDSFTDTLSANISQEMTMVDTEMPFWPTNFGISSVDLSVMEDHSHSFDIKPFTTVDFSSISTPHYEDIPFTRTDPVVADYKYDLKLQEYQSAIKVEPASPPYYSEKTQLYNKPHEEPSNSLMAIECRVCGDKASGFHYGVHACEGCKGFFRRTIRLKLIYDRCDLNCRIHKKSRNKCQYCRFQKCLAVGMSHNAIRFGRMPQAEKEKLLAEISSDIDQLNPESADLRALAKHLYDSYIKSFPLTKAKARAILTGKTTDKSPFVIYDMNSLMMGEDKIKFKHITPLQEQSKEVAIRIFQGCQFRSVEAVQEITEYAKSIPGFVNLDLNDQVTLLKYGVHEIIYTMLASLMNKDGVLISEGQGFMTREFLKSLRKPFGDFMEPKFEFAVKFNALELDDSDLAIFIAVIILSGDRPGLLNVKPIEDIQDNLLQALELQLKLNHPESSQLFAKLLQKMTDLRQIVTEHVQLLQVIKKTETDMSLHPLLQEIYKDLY

O=[N+]([O-])c1ccc(Nc2ccccc2)cc1
inactive: [1] | [2] | [4] | [5] | [6] | [7]
active: [3] 1.42 µM

C[C@]12CC[C@@H](O)C[C@@H]1CC[C@@H]1[C@@H]2CC[C@]2(C)C(=O)CC[C@@H]12
active: [3] 1.87 µM | [5] 2.64 µM
inactive: [1] | [2] | [4]

Cc1ccccc1OP(=O)(Oc1ccccc1C)Oc1ccccc1C
inactive: [1] | [2] | [3] | [8] | [4] | [5]

COc1ccccc1N
active: [18] 68.2 µM
inactive: [9] | [10] | [11] | [12] | [13] | [14] | [15] | [16] | [17] | [19] | [20]

OCCN(CCO)CCO
active: [18] 73.2 µM
inactive: [11] | [12] | [13] | [14] | [15] | [16] | [17] | [19] | [20]

CCOCn1c(-c2ccc(Cl)cc2)c(C#N)c(Br)c1C(F)(F)F
active: [1] 15.3 µM | [2] 6.2 µM | [3] 13.2 µM | [4] 7.15 µM | [6] 4.19 µM | [7] 5.33 µM
inactive: [9] | [10] | [5]

CCCCCCCCCCCCN(C)C
inactive: [9] | [10] | [1] | [2] | [3] | [4] | [5] | [6] | [7]

CCOP(=O)(OCC)OC(=CCl)c1ccc(Cl)cc1Cl
active: [1] 5.43 µM | [3] 5.16 µM | [4] 5.66 µM | [5] 5.48 µM
inactive: [2]

N#Cc1cccnc1
inactive: [9] | [10] | [11] | [12] | [13] | [14] | [15] | [16] | [17] | [18] | [19] | [20]

Oc1cc(Cl)c(Cl)cc1Cl
active: [18] 80.5 µM
inactive: [9] | [10] | [11] | [12] | [13] | [14] | [15] | [16] | [17] | [19] | [20]
